Reference: PubChem BioAssay (NCI)
Several values for one entry are separate records, joined by “and”; a condition that tells them apart may be missing. Equal entries are not always repeated. The panel holds about 79,000 compounds, 15% with a hit somewhere; the sample as a whole holds those more often. Unmarked numbers belong to inactive results. Activity calls are given as the source filed them. Cut-off read from the data, not from the text of the source: active = growth inhibition above about 70%; inactive = the rest.

Columns and labels:
[1] = NCI Yeast Anticancer Drug Screen. Data for the rad50 strain (AID 155);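 note: 0% = growth of vehicle-only cultures of the same strain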; settings: S. cerevisiae rad50 strain growth inhibition, stronger effect = higher value
In short: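 Inhibition values express reduced yeast growth in compound-treated cultures relative to vehicle-treated controls.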

[2] = NCI Yeast Anticancer Drug Screen. Data for the mec2-1 strain (AID 157); settings: S. cerevisiae mec2-1 strain, stronger effect = higher value
In short: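 Each compound was tested on mec2-1 yeast, a strain altered in DNA damage repair or cell cycle control. Growth inhibition is reported relative to vehicle.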

[3] = NCI Yeast Anticancer Drug Screen. Data for the sgs1 mgt1 strain (AID 161);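 note: 0% = growth of cultures given vehicle only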; settings: S. cerevisiae sgs1 mgt1 strain, stronger effect = higher value
In short: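 Genetically altered yeast, compound exposure, growth inhibition relative to vehicle.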

[4] = NCI Yeast Anticancer Drug Screen. Data for the cln2 rad14 strain (AID 165);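 note: 0% = growth equal to vehicle treated cultures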; settings: S. cerevisiae cln2 rad14 strain, stronger effect = higher value
In short: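 Test compounds were added to cln2 rad14 yeast cultures; inhibition of growth was then determined by comparison with vehicle treatment.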

[5] = NCI Yeast Anticancer Drug Screen. Data for the bub3 strain (AID 167); settings: S. cerevisiae bub3 mutant strain, stronger effect = higher value
In short: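 Steps: expose the mutant yeast strain to compound; grow alongside vehicle-treated cultures; measure growth; express inhibition against the vehicle cultures.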

[6] = NCI Yeast Anticancer Drug Screen. Data for the mlh1 rad18 strain (AID 175); settings: S. cerevisiae mlh1 rad18 strain growth inhibition, stronger effect = higher value
In short: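 Inhibition values reflect reduced growth of mutant yeast versus vehicle-treated controls following compound exposure; the mutations affect DNA damage repair.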

[7] = NCI Yeast Anticancer Drug Screen. Data for the wt1 strain (AID 149);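 note: 0% = growth of vehicle-treated wt1 cultures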; settings: S. cerevisiae wt1 strain (SPY 50644) growth inhibition, stronger effect = higher value
In short: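 Compounds are added to wt1 yeast cultures. Growth is then measured. Inhibition is expressed relative to vehicle-treated controls.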

[8] = NCI Yeast Anticancer Drug Screen. Data for the mgt1 strain (AID 153); settings: S. cerevisiae mgt1 mutant growth inhibition, stronger effect = higher value
In short: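 In the mgt1 strain, test compounds were added and growth inhibition was determined relative to vehicle-treated controls.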

[9] = NCI Yeast Anticancer Drug Screen. Data for the rad14 strain (AID 159);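 note: 0% = growth of vehicle-treated control cultures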; settings: S. cerevisiae rad14 strain growth inhibition, stronger effect = higher value
In short: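 A mutant yeast strain defective in DNA damage repair is treated with compound; inhibition of its growth is scored against untreated, vehicle-exposed cultures.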

[10] = NCI Yeast Anticancer Drug Screen. Data for the CLN2oe strain (AID 163);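 note: 0% = growth of vehicle-only control cultures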; settings: S. cerevisiae CLN2oe strain, stronger effect = higher value
In short: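 First, the altered yeast strain was treated with each compound; second, its growth was measured; finally, inhibition was derived by comparison with vehicle controls.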

[11] = NCI Yeast Anticancer Drug Screen. Data for the wt2 strain (AID 169);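 note: 0% = growth of vehicle-treated yeast cultures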; settings: S. cerevisiae wt2 strain growth inhibition, stronger effect = higher value
In short: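 The panel's yeast strains carry defined changes in DNA repair or cell cycle genes. Each strain is grown with compound, and growth loss is scored relative to vehicle.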

[12] = NCI Yeast Anticancer Drug Screen. Data for the mlh1 strain (AID 171);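 note: 0% = growth of vehicle-treated control cultures of the same strain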; settings: S. cerevisiae mlh1 strain growth inhibition, stronger effect = higher value
In short: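 Inhibition values reflect reduced yeast growth in the presence of compound, referenced to vehicle controls, using a strain chosen for its alteration in DNA repair or cell cycle control.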

[13] = at 5.0 µM (retest, dose inferred, filed as 0.5)
[14] = at 50.0 µM (retest, dose inferred, filed as 5.0)

COc1nc(N)c(N=CC(OC(C)=O)C(OC(C)=O)C(COC(C)=O)OC(C)=O)c(=O)n1C (configuration not stated)
growth inhibition [1, 13]: -3% and -10% and 6% | growth inhibition [1, 14]: -9% and -4% and -19% | growth inhibition [2, 13]: 24% and -10% and 7% | growth inhibition [2, 14]: 3% and 1% and 5% | growth inhibition [3, 13]: 8% and 6% and 29% | growth inhibition [3, 14]: 13% and -2% and -3% | growth inhibition [4, 13]: -6% and 1% and 6% | growth inhibition [4, 14]: -13% and 6% and 19% | growth inhibition [5, 13]: 10% and 11% and 13% | growth inhibition [5, 14]: -7% and -8% and -4% | growth inhibition [6, 13]: -3% and -20% and -25% | growth inhibition [6, 14]: 0% and -18% and -21%

c1ccc(C2=NNC3c4ccccc4-c4ccccc4N3C2)cc1 (configuration not stated)
growth inhibition ([7]; at 1.2 µM): -4% | growth inhibition ([7]; at 3.7 µM): -5% | growth inhibition ([7]; at 11.0 µM): -3% | growth inhibition ([7]; at 33.0 µM): 0% | growth inhibition ([7]; at 100.0 µM): 10% | growth inhibition ([8]; at 1.2 µM): -1% | growth inhibition ([8]; at 3.7 µM): 8% | growth inhibition ([8]; at 11.0 µM): -4% | growth inhibition ([8]; at 33.0 µM): -2% | growth inhibition ([8]; at 100.0 µM): 47% | growth inhibition ([1]; at 1.2 µM): 0% | growth inhibition ([1]; at 3.7 µM): 9% | growth inhibition [1, 13]: 16% | growth inhibition ([1]; at 11.0 µM): 11% | growth inhibition ([1]; at 33.0 µM): 33% | growth inhibition [1, 14]: 67% | growth inhibition ([1]; at 50.0 µM): 84.9% (active) | growth inhibition ([1]; at 100.0 µM): 92% (active) | growth inhibition ([2]; at 1.2 µM): 1% | growth inhibition ([2]; at 3.7 µM): 2% | growth inhibition [2, 13]: 6% | growth inhibition ([2]; at 11.0 µM): 3% | growth inhibition ([2]; at 33.0 µM): 5% | growth inhibition [2, 14]: 7% | growth inhibition ([2]; at 50.0 µM): 12.4% | growth inhibition ([2]; at 100.0 µM): 43% | growth inhibition ([9]; at 1.2 µM): -5% | growth inhibition ([9]; at 3.7 µM): -11% | growth inhibition ([9]; at 11.0 µM): 0% | growth inhibition ([9]; at 33.0 µM): 8% | growth inhibition ([9]; at 100.0 µM): 26% | growth inhibition [3, 13]: 6% | growth inhibition [3, 14]: 35% | growth inhibition ([3]; at 50.0 µM): 1.35% | growth inhibition ([10]; at 1.2 µM): 0% | growth inhibition ([10]; at 3.7 µM): -5% | growth inhibition ([10]; at 11.0 µM): -3% | growth inhibition ([10]; at 33.0 µM): 1% | growth inhibition ([10]; at 100.0 µM): 8% | growth inhibition [4, 13]: -122% | growth inhibition [4, 14]: 38% | growth inhibition ([4]; at 50.0 µM): 19.5% | growth inhibition ([5]; at 1.2 µM): 2% | growth inhibition ([5]; at 3.7 µM): -14% | growth inhibition [5, 13]: 1% | growth inhibition ([5]; at 11.0 µM): 5% | growth inhibition ([5]; at 33.0 µM): 11% | growth inhibition [5, 14]: 55% | growth inhibition ([5]; at 50.0 µM): 41% | growth inhibition ([5]; at 100.0 µM): 42% | growth inhibition ([11]; at 1.2 µM): -6% | growth inhibition ([11]; at 3.7 µM): -5% | growth inhibition ([11]; at 11.0 µM): -6% | growth inhibition ([11]; at 33.0 µM): 1% | growth inhibition ([11]; at 100.0 µM): 68% | growth inhibition ([12]; at 1.2 µM): -1% | growth inhibition ([12]; at 3.7 µM): 9% | growth inhibition ([12]; at 11.0 µM): 2% | growth inhibition ([12]; at 33.0 µM): 19% | growth inhibition ([12]; at 100.0 µM): 58%
